# Reference: ChEMBL document CHEMBL3988442, “University of Dundee, Small-Polar-MMV Screening Library” (2021)
# In all, about 69,000 compounds went through this assay and about 1,000 (1.4%) showed an effect of 50% or more. The full list was thinned out, with strong results kept by preference.
# System: Leishmania donovani
# Assay: Leishmania intramacrophage assay
# Format: functional, organism-based
# Parameters: scale not given: in the data most compounds retested in dose-response had high values
smiles,measurement,setting,value
CCN(CCO)C(=O)c1cc(Cn2c(C)nc3ccccc32)[nH]n1,Percent Effect,"30.3 µM, […]",22.11%
Cc1cnc(CN2CCN(c3nc(C)cs3)C(C)C2)cn1 (stereo unspecified),Percent Effect,"30.3 µM, […]",-40.38%
CCn1c(N)nc2cc(C(=O)N3Cc4ccccc4C3)cnc21,Percent Effect,"30.3 µM, […]",1.909%
Clc1ccccc1-c1cc(CNc2ncnc3c2CCNCC3)no1,Percent Effect,"30.3 µM, […]",94.85%
O=C1COc2c(cccc2C(=O)N2CCCC(n3cccn3)C2)N1 (stereo unspecified),Percent Effect,"30.3 µM, […]",-19.69%
O=C(NC1CC1)c1ccn(COc2c(Cl)cccc2Cl)n1,Percent Effect,"30.3 µM, […]",26.41%
CC(C)C1CN(C(=O)c2ccccc2)CCS1 (stereo unspecified),Percent Effect,"30.3 µM, […]",-6.451%
Cc1ccc([C@]2(O)CC[C@H]3CN(Cc4cccc(Cl)c4Cl)C[C@H]32)nc1.O=C(O)CC(O)(CC(=O)O)C(=O)O,Percent Effect,"30 µM, 30.03 µM",12.17%
Cc1ccc([C@]2(O)CC[C@H]3CN(Cc4cc(C)c(O)c(C)c4)C[C@H]32)nc1.O=C(O)CC(O)(CC(=O)O)C(=O)O,Percent Effect,"30 µM, 30.03 µM",50.06%
Cc1cc(-c2cnc(N3CCSCC3)nc2C(C)C)on1,Percent Effect,"30.3 µM, […]",-38.52%
Cn1cnc2c1CCN(CC(=O)N(Cc1ccsc1)C1CC1)C2,Percent Effect,"30.3 µM, […]",1.808%
CC1(C)CC(=O)c2cnc3nc(N4CCCCC4)nc(O)c3c2C1,Percent Effect,"30.3 µM, […]",10.62%
Cc1cccc(CS(=O)(=O)Cc2ccn(C)c(=O)c2)c1,Percent Effect,"30.3 µM, […]",18.93%
O=C(c1cc2c([nH]c1=O)CCC2)N1CCCCCC1c1ccncc1 (stereo unspecified),Percent Effect,"30.3 µM, […]",26.35%
CCN(CC)c1nc(Nc2cccc(C(=O)O)c2)nc2ccccc12,Percent Effect,"30.3 µM, […]",3.255%
CC(O)c1cccc(Nc2nc(NCCO)c3ccccc3n2)c1 (stereo unspecified),Percent Effect,"30.3 µM, […]",37.25%
CCN(CC)c1nc(Nc2cccc(C(C)O)c2)nc2ccccc12 (stereo unspecified),Percent Effect,"30.3 µM, […]",66.27%
CCn1ncc(S(=O)(=O)N[C@@H]2CCC[C@@H](n3ccnc3)[C@@H]2O)c1C,Percent Effect,"30.3 µM, […]",16.74%
NCCC(=O)N1CCC2(CC1)CN(C(=O)c1ccc(Cl)cc1)CCO2,Percent Effect,"30.3 µM, […]",0.3697%
Cc1ccc(C(=O)N2CCC(Oc3ccc(C)c(C)c3)CC2)c(=O)[nH]1,Percent Effect,30 µM,57.43%
COc1ccc(OC2CCN(C(=O)c3ccc(C)[nH]c3=O)CC2)cc1,Percent Effect,30 µM,26.55%
Cc1ccc(C(=O)N2CCOC3(CCCC3)C2)c(=O)[nH]1,Percent Effect,"30.3 µM, […]",4.345%
Cc1ccc(C(=O)N2CCC(Oc3ccccc3)CC2)c(=O)[nH]1,Percent Effect,30 µM,12.56%
Cc1ccc(C(=O)N2CCC3(CCCC3)CC2)c(=O)[nH]1,Percent Effect,"30.3 µM, […]",27.16%
Cc1ccc(C(=O)N2CCC3(CCCCC3)C2)c(=O)[nH]1,Percent Effect,"30.3 µM, […]",56.07%
COCCCC(=O)N1CCC(Nc2cccnn2)CC1,Percent Effect,30 µM,-18.1%
CNC(=O)[C@H]1CC[C@@H]2[C@@H](CCN2CCOCc2ccccc2)O1.O=C(O)C(F)(F)F,Percent Effect,"30.3 µM, […]",45.25%
Cc1cc(NC2CCc3nc(C(C)C)nn3C2)n2ncnc2n1 (stereo unspecified),Percent Effect,"30.3 µM, […]",-19.33%
CC[C@@H](C)[C@H](NC(=O)Cn1ccc2c(Cl)cccc21)C(=O)O,Percent Effect,"30.3 µM, […]",7.093%
Cc1nnc(C(C)N(C)Cc2c(C)nn(-c3ccccc3C)c2C)o1 (stereo unspecified),Percent Effect,"30.3 µM, […]",60.72%
CCc1nnc(C(C)N(C)Cc2c(C)nn(-c3ccccc3)c2C)o1 (stereo unspecified),Percent Effect,"30.3 µM, […]",21.58%
Cc1nnc(C(C)N(C)Cc2c(C)nn(-c3ccccc3)c2C)o1 (stereo unspecified),Percent Effect,"30.3 µM, […]",15.94%
O=C(NCC1(O)CCC1)c1cccc(-n2cccn2)c1,Percent Effect,"30.3 µM, […]",0.6562%
O=C(CSC1=NS(=O)(=O)c2cc(F)ccc2N1)Nc1ccc(Cl)cc1,Percent Effect,"30.3 µM, […]",3.738%
O=S1(=O)N=C(SCc2ccc(Cl)cc2)Nc2ccc(F)cc21,Percent Effect,"30 µM, 30.03 µM",63.48%
O=C(CSC1=NS(=O)(=O)c2cc(F)ccc2N1)c1ccc(Cl)cc1,Percent Effect,"30 µM, 30.03 µM",37.27%
CC(C)(C)c1cn(CC2CCCN(c3cnc4ccccc4n3)C2)nn1 (stereo unspecified),Percent Effect,"30.3 µM, […]",23.01%
NC(=O)CN1CCC2(CC1)CC(=O)c1ccc3ccccc3c1O2,Percent Effect,"30.3 µM, […]",11.62%
CN(C)C(=O)CN1CCC2(CC1)CC(=O)c1ccc3ccccc3c1O2,Percent Effect,"30.3 µM, […]",36.93%
CCOC(=O)CN1CCC2(CC1)CC(=O)c1ccc3ccccc3c1O2,Percent Effect,"30.3 µM, […]",52.56%
Cc1nc(NC(=O)C2(C)CN(C)CCO2)sc1C.Cl (stereo unspecified),Percent Effect,"30.3 µM, […]",1.58%
Cc1nc(Nc2nnc(C)s2)cc(C2CCCN2)n1.Cl (stereo unspecified),Percent Effect,"30.3 µM, […]",-1.301%
Cc1nc(Nc2nccs2)cc(C2CCCN2)n1.Cl (stereo unspecified),Percent Effect,"30.3 µM, […]",34.17%
Cc1nc(Nc2ncc(C)s2)cc(C2CCCN2)n1.Cl (stereo unspecified),Percent Effect,"30.3 µM, […]",56.27%
COc1cc(/C=C/c2ncc(C(=O)O)s2)cc(Cl)c1O,Percent Effect,"30 µM, 30.03 µM",50.87%
COc1cc(/C=C/c2ncc(C(=O)O)s2)cc(Cl)c1OC,Percent Effect,30 µM,-16.83%
CCOc1c(Cl)cc(/C=C/c2ncc(C(=O)O)s2)cc1OC,Percent Effect,30 µM,26.63%
O=C1CNc2ncnc(Nc3cccc(Cn4cccn4)c3)c2N1,Percent Effect,"30.3 µM, […]",32.36%
O=C(Nc1ccccc1OCCc1ccccn1)N1CCOCC1,Percent Effect,"30.3 µM, […]",51.44%
O=C(Nc1ccccc1OCCc1ccccn1)N1CCOCC(O)C1 (stereo unspecified),Percent Effect,"30.3 µM, […]",34.91%
O=C(Nc1ccccc1OCCc1ccccn1)N1CC[C@@H](O)C1,Percent Effect,"30.3 µM, […]",-41.47%
CC(C)CN1C(=O)C2(CCN(CC3CCOCC3)C2)c2ccccc21.O=C(O)C(F)(F)F (stereo unspecified),Percent Effect,"30.3 µM, […]",64.12%
O=C(O)C(F)(F)F.c1cnc(N2CCC3(CC2)CN(CC2CC2)c2ccccc23)nc1,Percent Effect,"30 µM, 30.03 µM",24.73%
O=C(O)C(F)(F)F.O=C1CC2(CCN(CC3CCOC3)CC2)c2ccccc2N1CC1CC1 (stereo unspecified),Percent Effect,"30.3 µM, […]",8.748%
CC(C)CN1C(=O)C2(CCN(Cc3cccs3)C2)c2ccccc21.O=C(O)C(F)(F)F (stereo unspecified),Percent Effect,"30.3 µM, […]",1.991%
O=C(O)C(F)(F)F.O=C(O)C(F)(F)F.OCCN1CC2(CCN(CC3CC3)CC2)c2ccccc21,Percent Effect,"30.3 µM, […]",75.39%
CC(C)CN1C(=O)C2(CCN(Cc3ccoc3)C2)c2ccccc21.O=C(O)C(F)(F)F (stereo unspecified),Percent Effect,"30.3 µM, […]",-1.91%
OC1(CN2CCCC2)COCCN(c2nccs2)C1 (stereo unspecified),Percent Effect,"30.3 µM, […]",-9.416%
COCC1CN(S(=O)(=O)N(C)C)Cc2cnn(CC3CCCC3)c21.O=C(O)C(F)(F)F (stereo unspecified),Percent Effect,"30.3 µM, […]",-10.54%
Cc1ccc(F)c(NC(=O)CCC(=O)N(C)Cc2cc(C3CC3)[nH]n2)c1,Percent Effect,"30.3 µM, […]",5.303%
COc1ccccc1CC(=O)NC(CC(=O)O)c1ccc(C)cc1 (stereo unspecified),Percent Effect,"30.3 µM, […]",-0.7929%
COc1ccccc1Oc1ncccc1CNC(=O)CN1CCCC1=O,Percent Effect,"30.3 µM, […]",15.35%
Cc1cc(NC(=O)NCc2cccnc2OC(C)C)no1,Percent Effect,"30.3 µM, […]",23.81%
O=C(O)C(F)(F)F.O=C(O)C(F)(F)F.c1ccc(CN2CCc3nnc(CN4CCCCC4)n3CC2)nc1,Percent Effect,"30 µM, 30.03 µM",-31.83%
CCc1cc(N2C[C@H](C3CC3)[C@@H](N)C2)nc(N2CCOCC2)n1,Percent Effect,"30.3 µM, […]",29.17%
Cc1cc(N2C[C@H](C3CC3)[C@@H](N)C2)nc(N2CCCCC2)n1,Percent Effect,"30.3 µM, […]",55.81%
CC(C)Oc1cc(N2C[C@H](C3CC3)[C@@H](N)C2)nc(N)n1,Percent Effect,"30.3 µM, […]",15.53%
CNc1cc(C)nc(N2C[C@H](C3CC3)[C@@H](N)C2)n1,Percent Effect,"30.3 µM, […]",66.39%
CNc1cc(C)nc(N2C[C@H](NC(=O)C3CCOCC3)[C@@H](C3CC3)C2)n1,Percent Effect,"30.3 µM, […]",-19.84%
N[C@H]1CN(Cc2cnc(N3CCCC3)nc2)C[C@@H]1C1CC1,Percent Effect,"30.3 µM, […]",17.06%
CCc1cc(N2C[C@H](C3CC3)[C@@H](N)C2)nc(N2CCCC2)n1,Percent Effect,"30.3 µM, […]",72.46%
CNc1cc(C)nc(N2C[C@@H](C(=O)O)[C@H](C3CC3)C2)n1,Percent Effect,"30.3 µM, […]",1.34%
Cc1cc(C)nc(N2CCC(OCCN3CCCCC3)C2)n1 (stereo unspecified),Percent Effect,"30.3 µM, […]",-14.11%
Nc1cc2c(nn1)CCN(C(=O)c1ccc(-c3ccco3)[nH]c1=O)C2,Percent Effect,"30.3 µM, […]",9.211%
O=c1cc(C2CCNCC2)nc(CCCc2ccccc2)[nH]1,Percent Effect,"30.3 µM, […]",27.29%
Cc1cc(NC(=O)CN2CCn3c(nnc3C(C)C)C2)n(C)n1,Percent Effect,30 µM,-15.63%
Cc1nsc(N2CCCN(C(=O)NCc3cc(C)on3)CC2)n1,Percent Effect,"30.3 µM, […]",8.411%
CN(CCNc1ncc2c(n1)CCN2c1ccccc1)S(C)(=O)=O,Percent Effect,"30.3 µM, […]",14.06%
Cc1cnn(CCC(=O)N2CCCC(c3cc(C(N)=O)[nH]n3)C2)c1 (stereo unspecified),Percent Effect,"30 µM, 30.03 µM",2.466%
COc1ccccc1CC(=O)N1CCC(OCc2cccnc2)CC1,Percent Effect,"30.3 µM, […]",5.945%
Cc1ccccc1SC1CCN(C(=O)CCCS(N)(=O)=O)CC1,Percent Effect,"30.3 µM, […]",28.86%
Cc1ccccc1SC1CCN(C(=O)[C@@H]2C[C@@H](N)CN2)CC1,Percent Effect,"30.3 µM, […]",56.56%
CN1C[C@@H](N)C[C@H]1C(=O)N1CCC(Cc2ccc(F)cc2)CC1,Percent Effect,"30.3 µM, […]",8.715%
Cc1ccccc1SC1CCN(C(=O)C2CNCC(=O)N2)CC1 (stereo unspecified),Percent Effect,"30.3 µM, […]",24.39%
Cc1ccccc1SC1CCN(C(=O)[C@H]2[C@@H]3CNC[C@@H]32)CC1,Percent Effect,"30.3 µM, […]",68.53%
Cc1ccccc1SC1CCN(C(=O)C2CNC(=O)N2)CC1 (stereo unspecified),Percent Effect,"30.3 µM, […]",-12.93%
Cc1nc[nH]c1C(=O)N1CC[C@@H](NC(=O)c2ccccn2)[C@H](O)C1,Percent Effect,"30.3 µM, […]",11.08%
COCC1CC2(CCN(Cc3nccn3C)CC2)CN1c1ncccn1.O=C(O)C(F)(F)F (stereo unspecified),Percent Effect,"30.3 µM, […]",11.88%
CC(=O)c1c(C)nn(CC(=O)N2CCCC2c2ccc(C(N)=O)s2)c1C (stereo unspecified),Percent Effect,"30.3 µM, […]",42.8%
Cc1n[nH]c2ncc(CNC3CCCN(c4ncccn4)C3)cc12.Cl (stereo unspecified),Percent Effect,"30.3 µM, […]",15.17%
Cc1cnc(N2CCn3c(CN4CCOCC4)nnc3C2)nc1.O=C(O)C(F)(F)F,Percent Effect,"30.3 µM, […]",30.81%
COC(=O)CNC(=O)Cn1ccc2ccc(F)cc21,Percent Effect,"30.3 µM, […]",14.64%
Cc1nc(-c2c(C)noc2C)cc(C2CCN(CC(=O)N(C)C)CC2)n1,Percent Effect,"30.3 µM, […]",31.09%
Cc1cc(Cl)cc(C)c1CNC1CCN(CC(=O)N(C)C)CC1,Percent Effect,"30.3 µM, […]",66.45%
CC(NC1CCN(CC(=O)N(C)C)CC1)c1cnn(C(C)C)c1 (stereo unspecified),Percent Effect,"30.3 µM, […]",-44.29%
CC(C)Oc1cc(N2CCC(C(N)=O)CC2)nc(N)n1,Percent Effect,"30.3 µM, […]",14.18%
